Out of some 200,000 compounds screened, about 5,100 (2.5%) were called active. The sample holds actives, similar compounds and a random draw of the others, so the mix is not that of the screen.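 Rule for the calls: active = activation above the screen-wide mean activation plus 3 SD (cut at about 130% in these data); inactive = the rest.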
assay: potentiators of IFN-gamma driven STAT1 reporter – cell-based, HTS, luciferase reporter, primary screen (AID 932); details: NIH 3T3 STAT1-luciferase reporter, luminescence, at 5.5 µM, hits give high values, 100% = IFN-gamma alone, no compound;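 note: raw ratio to IFN-gamma control signal so 100% means no change and 0% no light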

Activation (% of control), inactive:
O=c1[nH]n(-c2ccc([N+](=O)[O-])cc2)c(=O)c2ccccc12 101%
Cc1ccc(NCc2n[nH]c(=S)n2-c2ccccc2)cc1Cl 114%
COc1cc(/C=N/N=C(\N)c2nonc2N)cc(OC)c1OC 102%
CC(=O)c1cc(C#N)c(SCC(=O)Nc2nccs2)nc1C 108%
O=C(Nc1cccc(F)c1)c1coc(=O)c(Br)c1 89.3%
COc1ccc(C(=O)COC(=O)c2ccc3ccccc3n2)cc1 103%
O=C(Nc1ccccc1)c1ccc2nsnc2c1 113%
Cc1ccc(C)n1NC(=O)c1ccc([N+](=O)[O-])cc1 97.7%
Cn1ncc(N2CCN(S(=O)(=O)c3ccc(Br)cc3)CC2)c(Cl)c1=O 110%
O=c1oc2ccccc2cc1-c1cn(-c2ccccc2)c(=S)[nH]1 28.6%
Cc1cccc(NC(=S)NC(=O)c2ccc(Br)o2)c1 125%
COc1ccc(CC(=O)NCc2nnc(SCC(=O)Nc3nccs3)n2C)cc1 91.2%
CC(C)N1CCC(NC(=O)Nc2ccccc2)CC1 95.4%
COC(=O)C1=C(C(=O)OC)C(c2cc([N+](=O)[O-])ccc2O)c2sc(=O)[nH]c2S1 (stereo not drawn) 98.4%
Cc1ccc(NC(=O)c2cc(-c3ccc(C)o3)nc3ccccc23)nc1 91.3%
CC(=O)Nc1ccc(NC(=O)COc2ncnc3ccccc23)cc1 93.2%
O=C(O)c1ccc(NC(=O)c2cn(-c3ccccc3)nc2-c2ccc(Cl)cc2)cc1 122%
COc1ccc(NC(=O)Nc2ccc3nc(C)c(C)nc3c2)cc1 103%
NC(=O)c1ccc(CN2CCC(Cc3ccccc3)CC2)cc1 98.6%
CCc1ccccc1NC(=O)CSc1nnc(-c2ccncc2)o1 99.3%
CC(C)C(=O)OCC(=O)Nc1ccc2c(c1)CCC2 101%
CN(C)c1ccc(C=NCCc2ccc(S(N)(=O)=O)cc2)cc1 101%
CC(=O)NCC(=O)N(Cc1ccco1)C1(C(=O)NC2CCCC2)CCCCC1 89.9%
OC1CCCN(c2ncnc3c2nnn3Cc2c(F)cccc2Cl)C1 (stereo not drawn) 102%
CCc1nc(Nc2ccc3nccnc3c2)c2oc3ccccc3c2n1 98.2%
CC(=O)Nc1ccc(/C(C)=N/NC(=O)CN(c2ccccc2Br)S(C)(=O)=O)cc1 97.6%
Cc1ccc(-n2[nH]c(C)c(/C=N/NC(=O)c3cccc([N+](=O)[O-])c3)c2=O)cc1C 101%
C/C(=N/NC(=O)c1ccc(Br)o1)c1ccc(C)o1 112%
Cn1c(=NC(=O)C2CC2)sc2cc(F)cc(F)c21 108%
COC(=O)c1cccc([N+](=O)[O-])c1CS(=O)(=O)c1ccc(C)cc1 98.8%
COc1ccc(N2CCN(C(=O)COc3ccc4c(C)cc(=O)oc4c3)CC2)cc1 93.8%
COc1ccccc1Oc1nc(-c2cccnc2)nc2ccccc12 102%
CCCC(NC(=O)c1ccco1)c1nc2ccccc2[nH]1 (stereo not drawn) 97.5%
Cc1cc(C(=O)Nc2ccccc2N2CCOCC2)c2ccccc2n1 102%
COCCN(CCOC)C(=S)Nc1ccccc1Cl 91.7%
COc1ccc(-c2nnc3ccc(SCc4ccccc4)nn23)cc1 96.5%
Cc1ccccc1N(C(=O)Cc1cccs1)C(C(=O)NC1CCCCC1)c1cn(C)nc1C (stereo not drawn) 96.2%
N=C1C(=O)OCC1c1ccccc1NC(=O)CN1CCCCC1 (stereo not drawn) 86.4%
Cc1ccc(S(=O)(=O)N(C)C)cc1NC(=O)c1ccccc1Br 106%
CC1CCCCC1NC(=O)CN1CCC(O)(c2ccc3c(c2)OCO3)CC1 (stereo not drawn) 102%
O=C(Nc1ccn(Cc2ccccc2F)n1)c1ccc(COc2ccc(Cl)cc2Cl)o1 105%
COc1ccc(-c2nn(-c3ccccc3)cc2/C=C\C(=O)N2CCOCC2)cc1[N+](=O)[O-] 102%
CCCN(C(=O)CSc1nnnn1C)c1c(N)n(Cc2ccccc2)c(=O)[nH]c1=O 101%
COc1cc(OC)cc(C(=O)N[C@H](C(=O)Nc2nc3ccccc3[nH]2)C(C)C)c1 96.1%
O=C1CC(c2cccc(Cl)c2)CC(O)=C1C=Nc1ccccc1 (stereo not drawn) 99.6%
CC(=O)Cn1ncc(N2CCOCC2)c(Br)c1=O 104%
C/C(=N\NC(=S)NC(C)C)c1ccc(C(C)(C)C)cc1 94.3%
CSc1ccccc1NC(=O)CN(C)CC(=O)Nc1cccc(Br)c1 89.3%
CCn1ncc(CNC(=O)C2(C)CC2(Br)Br)c1C (stereo not drawn) 90%
O=C(NC1CCCC1)C(NS(=O)(=O)c1ccc(Br)s1)c1ccccc1 (stereo not drawn) 94.7%
CCc1ccc(CN(C)C(=O)CCc2nnc(-c3ccc(-c4ccccc4)cc3)o2)nc1 93.4%
Cc1cccc(NC(=O)c2cccc(C(F)(F)F)c2)c1 107%
CCCC(=O)Nc1nnc(-c2ccccc2)o1 103%
Cc1cccc2c1N(CCOc1ccccc1)C(=O)C2=O 99%
Cc1cc(O)c(NC(=O)c2ccc(C)c([N+](=O)[O-])c2)cc1C 103%

Activation (% of control), active:
O=C(NNC(=S)Nc1ccc(Br)cc1Cl)c1ccco1 140%
Cc1ccc(C(=O)NNC(=O)c2cccs2)cc1 130%
COc1cc(/C=C2/C(=O)ON=C2C)ccc1OCc1ccccc1F 129%
CCC(C)(C)C1CCC(=NNC(=O)c2ccc(Br)o2)CC1 (stereo not drawn) 129%
Cc1ccc(-n2c(C)cc(C(=O)CSc3nnc4ccccn34)c2C)cc1 150%
COc1ccc(/C(N)=N/OC(=O)Cc2ccccc2)cc1 142%
CN1C(=O)/C(=C/C=C2\SCCN2C)OC1=S 158%
COc1ccc2nc(NC(=O)c3ccc(Br)s3)sc2c1 158%
Cc1cc(Cl)ccc1OCc1nc(-c2ccncc2)no1 151%
COC(=O)CCC(=O)N1CCCC(CO)(Cc2ccccc2)C1 (stereo not drawn) 146%
CC(C)(C)c1csc(NC2=NS(=O)(=O)c3ccccc32)n1 130%
O=C(Nc1cc2ccccc2oc1=O)C1CCCCC1 149%
Nc1ccc(-c2nnc(-c3ccc(-c4ccccc4)cc3)o2)cc1 139%

— PubChem BioAssay AID932 (The Scripps Research Institute Molecular Screening Center, 2007)
